# In PubChem BioAssay (NCATS):
# Records with an inconclusive call do not appear. A number with no mark means an inactive call. The source made the active and inactive calls. The call rests on the fitted dose curve; in most records, active means well fitted activation curve with a large enough effect; inconclusive means small, poorly fitted or top-dose-only effect; inactive means no such curve, though single readings can be large or run the other way.
# Biological target: Rap guanine nucleotide exchange factor 3 (Homo sapiens) (UniProt O95398)
# Sequence (O95398 whole entry, looked up): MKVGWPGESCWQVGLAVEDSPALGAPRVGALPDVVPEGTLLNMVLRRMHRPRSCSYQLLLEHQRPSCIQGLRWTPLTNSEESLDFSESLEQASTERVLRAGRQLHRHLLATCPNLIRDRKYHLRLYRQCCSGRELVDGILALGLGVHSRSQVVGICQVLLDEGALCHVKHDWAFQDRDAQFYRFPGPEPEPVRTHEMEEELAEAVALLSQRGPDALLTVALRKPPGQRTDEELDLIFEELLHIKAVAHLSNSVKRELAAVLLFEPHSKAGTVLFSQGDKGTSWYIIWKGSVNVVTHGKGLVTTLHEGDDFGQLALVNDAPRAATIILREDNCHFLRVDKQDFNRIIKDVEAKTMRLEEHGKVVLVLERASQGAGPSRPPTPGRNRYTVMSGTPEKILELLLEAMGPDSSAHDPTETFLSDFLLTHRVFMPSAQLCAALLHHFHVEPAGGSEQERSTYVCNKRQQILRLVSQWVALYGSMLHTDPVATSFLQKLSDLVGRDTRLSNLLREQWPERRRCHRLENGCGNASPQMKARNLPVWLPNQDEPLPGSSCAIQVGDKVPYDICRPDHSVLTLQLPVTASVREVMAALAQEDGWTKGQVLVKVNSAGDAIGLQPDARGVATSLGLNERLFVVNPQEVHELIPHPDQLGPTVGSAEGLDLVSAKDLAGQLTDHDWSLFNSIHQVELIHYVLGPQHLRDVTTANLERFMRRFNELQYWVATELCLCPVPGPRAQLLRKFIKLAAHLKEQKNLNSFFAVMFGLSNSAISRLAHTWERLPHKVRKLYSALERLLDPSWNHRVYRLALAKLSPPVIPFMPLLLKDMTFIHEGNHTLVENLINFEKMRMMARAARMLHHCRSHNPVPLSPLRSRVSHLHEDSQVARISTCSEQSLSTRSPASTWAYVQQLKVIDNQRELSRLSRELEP
# Assay: Confirmatory qHTS for agonist of cAMP-regulated guanine nucleotide exchange factor 3 (EPAC1) (AID 1645881); further: nearly all actives have a fitted effect of over 75% in size; further: potency means the concentration at half of the fitted maximal effect;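 on activation: EPAC1 catalysed release of BODIPY-GDP from Rap1B seen as fluorescence loss; 100% = effect of cAMP agonist control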
# Conditions: EPAC1 Rap1B BODIPY-GDP exchange fluorescence; series mostly up to 154 µM; activation: at the top concentration
SMILES,activation,Potency
COc1ccc(OC)c(CNC(=O)CCCc2cn(C)c3ccccc23)c1,7.35%,
Oc1ccc(NCc2cccc(OCc3ccccc3)c2)cc1,15.6%,
CCc1nc2c(OCCC3CCCCC3)cccn2c1N(C)C(=O)c1ccc(C)cc1,-5.22%,
O=C(Nc1cccc(F)c1)c1ccc(-c2cccnc2)c2ccoc12,8.03%,
O=C(/C=C/c1ccco1)Nc1cccc2cccnc12,22.1%,
Cc1cccc(C)c1NC(=O)Cn1c(=O)n(Cc2ccc(C(=O)NCc3ccco3)cc2)c(=O)c2sccc21,-0.495%,
CCc1ccccc1OCC(=O)NCC1COc2ccccc2O1 (stereo not drawn),20.5%,
Cc1occc1-c1nnc(SCC(=O)c2cc3ccccc3oc2=O)o1,1.86%,
Cc1ccc(C(=O)N2CCc3cc(CNC(=O)CSc4ccccc4)ccc32)cc1,0.796%,
COCCCn1c(=O)/c(=C\c2ccccc2OC(C)C)s/c1=C(/C#N)C(=O)Nc1ccc(C(=O)O)cc1,-0.421%,
N#CCCN(CCC#N)S(=O)(=O)c1ccc(C(=O)Nc2nnc(C3=COCCO3)o2)cc1,-3.94%,
COc1ccc(C2C=C(c3ccc(Br)cc3)Nc3nnnn32)c(OC)c1 (stereo not drawn),2.55%,
Oc1ccc(Cc2ccc(Cl)cc2)c(O)c1,8.38%,
N#Cc1c(NC(=O)CSc2ncnc3sccc23)oc(-c2ccco2)c1-c1ccco1,11.1%,
COc1ccccc1[C@]1(C)ON(c2ccccc2C(F)(F)F)C1=O,15.3%,
Cc1cccc(NC(=O)CN2C(=O)N/C(=C\c3ccccc3OCc3ccc(C(=O)O)cc3)C2=O)c1,0.753%,
O=C1Cc2ccccc2C(=O)N1,14.4%,
COc1ccc(Oc2cn[nH]c2-c2ccc(OC)cc2O)cc1,15.9%,
O=C(CSc1nnc(-c2cnccn2)n1Cc1ccco1)c1ccc(Cl)cc1,7.53%,
O=C(O)CC/C(=C/c1cccc(NC(=O)c2ccccc2Cl)c1)c1nc2ccccc2s1,,100 µM (active)

SMILES,activation,Potency
CCc1ccc2occ(CC(=O)Nc3ccc(C)c(C)c3)c2c1,0.343%,
CCCc1nc2ccc(C(=O)OC)cn2c1Cc1ccc(C)cc1,12.9%,
CCCc1ccc2oc(C(=O)NCCc3nc(C(=O)OCC)cs3)c(C)c2c1,-1.65%,
Cc1ccc(NC(=O)CC2S/C(=N/N=C3\CCCc4ccccc43)NC2=O)cc1 (stereo not drawn),12.8%,
COc1ccc(Cn2c(-c3ccc(C)cc3)nc3c(c(=O)c4ccccc4n3C)c2=O)cc1,-5.19%,
CCN(CCCNC(=O)c1cc2cc3ccc(OC)cc3nc2s1)c1cccc(C)c1,3.69%,
Brc1cc2c(cc1CSc1ncccn1)OCO2,6.18%,
CN(CCOc1ccc(Br)cc1)C(=O)CNC(=O)c1ccc2ccccc2c1,9.34%,
Cc1ccc(NC(=O)CN2C(=O)S/C(=C\c3cccn3-c3cccc(C(=O)O)c3)C2=O)cc1C,12.1%,
CCC(=O)NC(c1ccc(OC)cc1)c1c(O)ccc2ccccc12 (stereo not drawn),10.9%,
O=C(CSc1ccc2ccccc2c1)Nc1ccc(S(=O)(=O)Nc2nccs2)cc1,12.6%,
CCC1=Nc2cc(C(=O)NCCCOC)ccc2Sc2ccc(Br)cc21,27.2%,
CC1CC(C)CN(C(=O)c2ccc3c(c2)N(Cc2ccccc2)CCS3)C1 (stereo not drawn),-3.22%,
CC(c1nc2ccccc2n1Cc1ccccc1)n1c(-c2cnccn2)nc2ccccc21 (stereo not drawn),15.9%,
CN(C)C(=O)c1cccc(-c2cnc3c(NC=O)cc(-c4ccccc4Cl)cn23)c1,3.34%,
Cc1ccc(C(NC(=O)C2CCN(Cc3ccc(Cl)c(Cl)c3)CC2)c2ccccn2)cc1 (stereo not drawn),16.6%,
O=C1CSC(c2cccc(Cl)c2Cl)N1c1ccccn1 (stereo not drawn),24.6%,
O=C(/C=C/c1ccco1)Nc1nc(-c2ccccn2)cs1,10.2%,
Cc1cccc(N(Cc2ccccc2)C(=O)CSC(C)C(=O)Nc2cc(C)on2)c1 (stereo not drawn),18%,

# Biological target: Rap guanine nucleotide exchange factor 4 (Homo sapiens) (UniProt Q8WZA2)
# Sequence (Q8WZA2 whole entry, looked up): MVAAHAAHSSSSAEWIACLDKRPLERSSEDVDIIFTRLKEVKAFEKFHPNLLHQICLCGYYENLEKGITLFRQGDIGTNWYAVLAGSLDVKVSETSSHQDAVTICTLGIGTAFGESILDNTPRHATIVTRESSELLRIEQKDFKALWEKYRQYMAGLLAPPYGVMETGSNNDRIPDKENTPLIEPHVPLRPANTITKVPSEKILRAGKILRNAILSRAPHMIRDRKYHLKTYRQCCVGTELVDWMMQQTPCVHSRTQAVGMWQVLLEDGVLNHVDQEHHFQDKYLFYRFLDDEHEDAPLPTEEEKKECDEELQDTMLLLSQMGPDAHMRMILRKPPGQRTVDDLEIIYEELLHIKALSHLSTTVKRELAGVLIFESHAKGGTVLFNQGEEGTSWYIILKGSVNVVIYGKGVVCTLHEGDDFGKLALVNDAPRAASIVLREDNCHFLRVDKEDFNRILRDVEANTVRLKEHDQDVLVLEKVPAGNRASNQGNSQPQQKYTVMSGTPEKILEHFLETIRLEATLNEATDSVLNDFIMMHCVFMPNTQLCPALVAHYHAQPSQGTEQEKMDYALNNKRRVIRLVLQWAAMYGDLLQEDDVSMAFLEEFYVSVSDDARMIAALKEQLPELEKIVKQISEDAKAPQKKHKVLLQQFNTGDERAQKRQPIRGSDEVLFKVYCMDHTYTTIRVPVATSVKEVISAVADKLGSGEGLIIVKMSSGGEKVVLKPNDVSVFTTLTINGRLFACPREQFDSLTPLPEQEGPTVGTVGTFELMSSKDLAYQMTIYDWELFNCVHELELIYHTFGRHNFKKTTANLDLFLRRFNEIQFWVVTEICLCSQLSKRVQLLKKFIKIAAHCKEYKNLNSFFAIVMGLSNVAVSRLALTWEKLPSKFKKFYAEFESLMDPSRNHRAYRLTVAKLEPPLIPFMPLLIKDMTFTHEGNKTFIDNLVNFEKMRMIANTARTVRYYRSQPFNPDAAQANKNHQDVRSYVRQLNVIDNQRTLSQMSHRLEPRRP
# Assay: Confirmatory qHTS for agonist of cAMP-regulated guanine nucleotide exchange factor 4 (EPAC2) (AID 1645884);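 further: nucleotide exchange releases bodipy-GDP from Rap1 and this lowers its fluorescence; on the % scale 0 is the no-effect control and ±100 the full control effect; nearly all actives have a fitted effect of over 65% in size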
# Conditions: EPAC2 GEF activity, Rap1B-BODIPY-GDP fluorescence; series mostly up to 154 µM; activation: at the top concentration
row,SMILES,activation
1,COc1ccc(OC)c(CNC(=O)CCCc2cn(C)c3ccccc23)c1,6.17%
2,Oc1ccc(NCc2cccc(OCc3ccccc3)c2)cc1,10.6%
3,CCc1nc2c(OCCC3CCCCC3)cccn2c1N(C)C(=O)c1ccc(C)cc1,-20.4%
4,O=C(Nc1cccc(F)c1)c1ccc(-c2cccnc2)c2ccoc12,1.91%
5,O=C(/C=C/c1ccco1)Nc1cccc2cccnc12,"3.39% [at 17.1 µM, percent relative to cAMP agonist control]"
6,Cc1cccc(C)c1NC(=O)Cn1c(=O)n(Cc2ccc(C(=O)NCc3ccco3)cc2)c(=O)c2sccc21,"11.6% [at 83.8 µM, percent relative to cAMP agonist control]"
7,CCc1ccccc1OCC(=O)NCC1COc2ccccc2O1 (stereo not drawn),13%
8,Cc1occc1-c1nnc(SCC(=O)c2cc3ccccc3oc2=O)o1,"-0.174% [at 17.1 µM, percent relative to cAMP agonist control]"
9,Cc1ccc(C(=O)N2CCc3cc(CNC(=O)CSc4ccccc4)ccc32)cc1,"-6.57% [at 83.8 µM, percent relative to cAMP agonist control]"
10,COCCCn1c(=O)/c(=C\c2ccccc2OC(C)C)s/c1=C(/C#N)C(=O)Nc1ccc(C(=O)O)cc1,"8.99% [at 17.1 µM, percent relative to cAMP agonist control]"
11,N#CCCN(CCC#N)S(=O)(=O)c1ccc(C(=O)Nc2nnc(C3=COCCO3)o2)cc1,0.784%
12,COc1ccc(C2C=C(c3ccc(Br)cc3)Nc3nnnn32)c(OC)c1 (stereo not drawn),"4.08% [at 83.8 µM, percent relative to cAMP agonist control]"
13,Oc1ccc(Cc2ccc(Cl)cc2)c(O)c1,"7.91% [at 17.1 µM, percent relative to cAMP agonist control]"
14,N#Cc1c(NC(=O)CSc2ncnc3sccc23)oc(-c2ccco2)c1-c1ccco1,11.2%
15,COc1ccccc1[C@]1(C)ON(c2ccccc2C(F)(F)F)C1=O,7.85%
16,Cc1cccc(NC(=O)CN2C(=O)N/C(=C\c3ccccc3OCc3ccc(C(=O)O)cc3)C2=O)c1,-10.1%
17,O=C1Cc2ccccc2C(=O)N1,6.13%
18,COc1ccc(Oc2cn[nH]c2-c2ccc(OC)cc2O)cc1,"9.65% [at 17.1 µM, percent relative to cAMP agonist control]"
19,O=C(CSc1nnc(-c2cnccn2)n1Cc1ccco1)c1ccc(Cl)cc1,3.97%
20,O=C(O)CC/C(=C/c1cccc(NC(=O)c2ccccc2Cl)c1)c1nc2ccccc2s1,0%

row,SMILES,activation
1,CCc1ccc2occ(CC(=O)Nc3ccc(C)c(C)c3)c2c1,"-10.5% [at 83.8 µM, percent relative to cAMP agonist control]"
2,CCCc1nc2ccc(C(=O)OC)cn2c1Cc1ccc(C)cc1,13.9%
3,CCCc1ccc2oc(C(=O)NCCc3nc(C(=O)OCC)cs3)c(C)c2c1,"-3.74% [at 17.1 µM, percent relative to cAMP agonist control]"
4,Cc1ccc(NC(=O)CC2S/C(=N/N=C3\CCCc4ccccc43)NC2=O)cc1 (stereo not drawn),"0% [at 17.1 µM, percent relative to cAMP agonist control]"
5,COc1ccc(Cn2c(-c3ccc(C)cc3)nc3c(c(=O)c4ccccc4n3C)c2=O)cc1,"-1.59% [at 17.1 µM, percent relative to cAMP agonist control]"
6,CCN(CCCNC(=O)c1cc2cc3ccc(OC)cc3nc2s1)c1cccc(C)c1,"6.5% [at 83.8 µM, percent relative to cAMP agonist control]"
7,Brc1cc2c(cc1CSc1ncccn1)OCO2,"-6.54% [at 17.1 µM, percent relative to cAMP agonist control]"
8,CN(CCOc1ccc(Br)cc1)C(=O)CNC(=O)c1ccc2ccccc2c1,"0.226% [at 17.1 µM, percent relative to cAMP agonist control]"
9,Cc1ccc(NC(=O)CN2C(=O)S/C(=C\c3cccn3-c3cccc(C(=O)O)c3)C2=O)cc1C,"3.81% [at 17.1 µM, percent relative to cAMP agonist control]"
10,CCC(=O)NC(c1ccc(OC)cc1)c1c(O)ccc2ccccc12 (stereo not drawn),9.47%
11,O=C(CSc1ccc2ccccc2c1)Nc1ccc(S(=O)(=O)Nc2nccs2)cc1,"0.22% [at 17.1 µM, percent relative to cAMP agonist control]"
12,CCC1=Nc2cc(C(=O)NCCCOC)ccc2Sc2ccc(Br)cc21,"-6.95% [at 83.8 µM, percent relative to cAMP agonist control]"
13,CC1CC(C)CN(C(=O)c2ccc3c(c2)N(Cc2ccccc2)CCS3)C1 (stereo not drawn),"14.1% [at 17.1 µM, percent relative to cAMP agonist control]"
14,CC(c1nc2ccccc2n1Cc1ccccc1)n1c(-c2cnccn2)nc2ccccc21 (stereo not drawn),7.76%
15,CN(C)C(=O)c1cccc(-c2cnc3c(NC=O)cc(-c4ccccc4Cl)cn23)c1,1.66%
16,Cc1ccc(C(NC(=O)C2CCN(Cc3ccc(Cl)c(Cl)c3)CC2)c2ccccn2)cc1 (stereo not drawn),15.7%
17,O=C1CSC(c2cccc(Cl)c2Cl)N1c1ccccn1 (stereo not drawn),"6.45% [at 17.1 µM, percent relative to cAMP agonist control]"
18,O=C(/C=C/c1ccco1)Nc1nc(-c2ccccn2)cs1,7.54%
19,Cc1cccc(N(Cc2ccccc2)C(=O)CSC(C)C(=O)Nc2cc(C)on2)c1 (stereo not drawn),10.4%
